Calls of active or inactive are those of the source. Rule for the calls: active = hit-call score of the fitted dose curve at least 0.9, where 1 is the maximum; inactive = score below 0.9.

The test in a line: ATG_NFI_CIS: Attagene CIS-FACTORIAL HepG2 Assay for human Nuclear Factor I (NFI) (AID 2282989). The note with it: HepG2 cis-regulatory reporter, NFI response element transcription; actives raise or lower the signal. As to the method: ATG_CIS is a cell-based, multiplexed-readout assay that uses HepG2, a human liver cell line, with measurements taken at 24 hours after chemical dosing in a 24-well plate.ATG_NFI_CIS is one of 52 assay component(s) measured or calculated from the ATG_CIS assay. It is designed to make measurements of mRNA induction, a form of inducible reporter, as detected with fluorescence intensity signals by Reverse transcription polymerase chain reaction (RT-PCR) and Capillary electrophoresis technology.Data from the assay component ATG_NFI_CIS was analyzed into 1 assay endpoint. This assay endpoint, ATG_NFI_CIS, was analyzed with bidirectional fitting relative to DMSO as the negative control and baseline of activity. Using a type of inducible reporter, measures of mRNA for gain or loss-of-signal activity can be used to understand the reporter gene at the transcription factor-level as they relate to the gene NFIA. Furthermore, this assay endpoint can be referred to as a primary readout, because this assay has produced multiple assay endpoints where this one serves a reporter gene function. To generalize the intended target to other relatable targets, this assay endpoint is annotated to the dna binding intended target family, where the subfamily is nuclear factor I.
Human liver HepG2 cells are transiently transfected with multiple reporter transcription units (MRTUs) in 6-well plates using FuGene 6 reagent (Roche; 3 ml FuGene/1 mg DNA). The MRTU constructs are regulated by a cis-regulating element (promoter). […] A major difference between the CIS and TRANS system is that in CIS activities of endogenous TFs are measured, whereas the TRANS assay evaluates changes in activities of exogenous, chimeric NR-Gal4 proteins. […] At the end of 24 hour incubation, total RNA was isolated using TriZol reagent (Invitrogen). The isolated RNA is then reverse-transcribed using oligo(dT) primer and Mo-MLV reverse transcriptase (Invitrogen) with DNAse I (Ambion) treatment for 30 min. The one-tenth of the produced cDNA was amplified by PCR using Taq DNA polymerase (Invitrogen) and two reporter sequence-specific primers. The PCR products were fluorescently labeled by primer extension with 6-arboxyfluorescein (6-FAM) 5'-labeled reporter sequence-specific primer (2 min at 95 C, 20 s at 68 C and 10 min at 72 C) and these products were digested with 5U of HpaI (New England Biolabs) for 2h at 37 C. The fragments were purified using Qiaquick PCR columns (Qiagen), analyzed on an ABI 3130xL genetic analyzer (Applied Biosystems) with peak positions identified by using a set of X-rhodamine (ROX)-labeled MapMarker1000 molecular weight standards (BioVentures). The raw capillary electrophoresis data was processed using Attagraph software (Attagene).
With `CC(CCl)OP(=O)(OC(C)CCl)OC(C)CCl` (stereo not given), the molecule was called inactive.

`O=C(O)C(F)(F)C(F)(F)C(F)(F)C(F)(F)C(F)(F)C(F)(F)C(F)(F)C(F)(F)C(F)(F)C(F)F`: the molecule was classed as inactive.

In the case of `OCC(F)(F)C(F)(F)C(F)(F)C(F)F`, the molecule was classed as inactive.

Regarding `FC(F)(F)C(F)(F)C(F)(F)C(F)(F)C(F)(F)C(F)(F)CCS`, the call was inactive.

In the case of `CCCCCCOC(=O)c1ccccc1O`, the result was inactive.

Turning to `FC(F)(F)C(F)(F)C(F)(F)C(F)(F)C(F)(F)C(F)(F)CC1CO1` (stereo not given), the molecule was classed as inactive.

Broadly, the AC50 is the midpoint of the concentration-response curve, whichever way the signal moves. As for `N=C(N)C(F)(F)C(F)(F)C(F)(F)C(F)(F)C(F)(F)C(F)(F)C(F)(F)F`, the AC50 was 271 µM (active).

For `Cc1cccc(N(C)C)c1`, the molecule was called inactive.

Consider `COC(=O)CCC(F)(F)C(F)(F)C(F)(F)C(F)(F)F`, for which the outcome was inactive.

For `FC(F)(F)C(F)(F)C(F)(F)C(F)(F)C(F)(F)C(F)(F)C(F)(F)Br`, the result was inactive.

Take `c1ccc(B(c2ccccc2)c2ccccc2)cc1`: the AC50 was 26.7 µM (active).

With `CCCCC(CC)COP(=O)(O)OCC(CC)CCCC` (stereo not given), the call was inactive.

In the case of `FC(F)(F)C(F)(F)C(F)(F)CI`, the molecule was called inactive.

In the case of `O=C(CC(=O)C(F)(F)C(F)(F)F)C(F)(F)F`, the outcome was inactive.

Regarding `O=C(O)C(F)(F)C(F)(F)F`, the molecule was classed as inactive.

On to `c1ccc(-c2ccccc2-c2ccccc2)cc1`, for which the AC50 was 100 µM (active).

For the molecule `OCC(F)(F)C(F)(F)C(F)(F)F`, the call was inactive.

In the case of `C(=C(c1ccccc1)c1ccccc1)c1ccccc1`, the result was inactive.

In the case of `Oc1ccc(Nc2ccccc2)cc1`, the molecule was called inactive.

With `O=C(O)C(F)(F)C(F)(F)C(F)(F)C(F)(F)C(F)(F)C(F)(F)C(F)(F)C(F)(F)C(F)(F)C(F)(F)C(F)(F)C(F)(F)C(F)(F)F`, the outcome was inactive.

Take `CCN(CC)c1ccc2c(C)cc(=O)oc2c1`: the molecule was called inactive.

Regarding `Cc1cc(C)cc(O)c1`, the outcome was inactive.

Turning to `CCC(=O)OCCc1ccccc1`, the result was inactive.

For the molecule `Cc1ccc(S(=O)(=O)OCC(F)(F)C(F)(F)C(F)(F)C(F)(F)C(F)(F)C(F)F)cc1`, the molecule was called inactive.

Take `CCCCOc1ccc(N)cc1`: the molecule was classed as inactive.

For the molecule `CC(C)(C)C(=O)CC(=O)C(F)(F)C(F)(F)C(F)(F)F`, the outcome was inactive.

In the case of `O=S(=O)(OCCOC(F)(F)F)C(F)(F)F`, the outcome was inactive.

`Cc1ccc(S(=O)(=O)NCl)cc1`: the molecule was classed as inactive.

As to `CS(C)(=O)=O`, the result was inactive.

Turning to `C=CC(=O)OCC(F)(F)C(F)(F)C(F)(F)C(F)(F)COC(=O)C=C`, the half-maximal activity concentration (AC50) is 50 µM (active).

`CC(C)c1ccccc1N`: the result was inactive.

Take `O=C(O)C(F)(F)C(F)(F)OC(F)(F)F`: the outcome was inactive.

For the molecule `NC(=O)C(F)(F)C(F)(F)C(F)(F)C(F)(F)F`, the result was inactive.

On to `CCc1ccc(C(c2ccc(CC)cc2)C(Cl)Cl)cc1`, for which the molecule was called inactive.

On to `CC(=O)Nc1ccc(N=Nc2cc(C)ccc2O)cc1`, for which the call was inactive.

For the molecule `CC(C)OC(=O)c1ccccc1C(=O)OC(C)C`, the molecule was classed as inactive.

`O=S(=O)(O)c1ccc2ccccc2c1`: the molecule was called inactive.

In the case of `O=C(Cl)C(F)(F)C(F)(F)C(F)(F)C(F)(F)C(F)(F)C(F)(F)C(F)(F)C(F)(F)F`, the molecule was classed as inactive.

In the case of `CC/C=C\CCOC(=O)c1ccccc1`, the result was inactive.

As to `CCO[Si](CCC(F)(F)C(F)(F)C(F)(F)C(F)(F)C(F)(F)C(F)(F)F)(OCC)OCC`, the call was inactive.

Source of the values: PubChem BioAssay (EPA / NIEHS).
